Compounds with a hit are over-represented: about 3.2% of the library has one in this group of screens.
KOR antag MB: antagonists of human kappa opioid receptor OPRK1, Maybridge library. Kappa-type opioid receptor (Homo sapiens), P41145. OPRK1 cells, antagonist mode, fluorescence readout. inhibition, % at 9 µM. 0.4% of 16,000 active. AID 652031, 2013; in the data active means inhibition above about 50%
NOTCH ag: agonists of NOTCH signaling; NOTCH signaling luciferase reporter cells, luminescence; activation, % at 2.5 µM; 0.4% of 15,000 active; in the data active means activation above about 2.2%
S1P1 ag: activates the human S1P1 receptor. activation, % at 4.5 µM. S1P1 agonist cell-based reporter assay. Sphingosine 1-phosphate receptor 1 (Homo sapiens), P21453. 1.5% of 16,000 active; in the data active means activation above about 80%
PME-1 Maybridge: inhibitors of human PME-1 in Maybridge library; inhibition, % at 9 µM; 0.5% of 16,000 active; recombinant PME-1, FP-Rh probe fluorescence polarization; Protein phosphatase methylesterase 1 (Homo sapiens), Q9Y570; in the data active means inhibition above about 30%
TLR4 MyD88 blk: inhibitors of human TLR4-MyD88 binding. Cell-based TLR4-MyD88 binding inhibition assay. Toll-like receptor 4 (Homo sapiens), O00206. 0.06% of 16,000 active. inhibition, % at 10 µM; in the data active means inhibition above about 45%
rat GALR2 agon: agonists of rat galanin receptor 2 (GALR2); 0.5% of 16,000 active; cell-based GALR2 agonist screen; activation, % at 10 µM; Galanin receptor type 2 (Rattus norvegicus), O08726; in the data active means activation above about 15%
* hit, by the source's call; · = not tested or not shown.

SMILES	KOR antag MB	NOTCH ag	S1P1 ag	PME-1 Maybridge	TLR4 MyD88 blk	rat GALR2 agon
Cc1cc(C(=O)/C(C#N)=N/Nc2cccc(Cl)c2)n(C(C)(C)C)n1	19	0	88*	0	-12	-5
Cc1cc(-c2n[nH]c(=S)n2C)nn1-c1ccc([N+](=O)[O-])cc1	-19	-1	100*	2	3	-1
CS/C(Nc1ccccc1)=C(/C#N)C(=O)c1cc(-c2ccccc2)c(C(F)(F)F)s1	6	0	10	-52	-9	-2
COc1ccc(/C=C2/N=C(c3ccccc3)NN(Cc3ccccc3)C2=O)cc1	11	-1	6	1	2	-7
O=c1nc(-c2ccccc2)nc(-c2ccccc2)[nH]1	41	0	20	7	-5	0
CSc1nc(-c2cccs2)cc(C(F)(F)F)c1C#N	-9	0	-13	-3	-6	31*
Cc1nc(C(F)(F)F)ccc1C(=O)Oc1ccc(F)cc1F	11	0	4	-3	2	-2
N#CC(C#N)=NNc1ccc(F)cc1F	18	0	105*	15	-12	-8
CCOC(=O)c1c(NC(=O)c2ccc3ncccc3c2)sc(C)c1C	-23	0	-1	2	·	42*
NC(=NC(=O)c1cccc(C(F)(F)F)c1)c1ccc(C(F)(F)F)cn1	58*	0	-11	0	-1	-11
N#Cc1ccc(N2CCN(S(=O)(=O)c3ccccc3)CC2)nc1	-11	3.4*	-4	6	-5	-6
O=S(=O)(Cc1nc(COc2c(Cl)cccc2Cl)no1)c1ccc(Cl)cc1	-34	·	1	2	20	-7
COc1ccc(/C(C#N)=C/c2ccc3c(c2)OCO3)cc1	4	0	9	-1	3	-5
Cc1nc(C(F)(F)F)ccc1C(=O)N1CCN(c2nc3ccc(Cl)cc3s2)CC1	-4	0	88*	-1	-15	-11
CCOC(=O)NC(=S)Nc1ccc(C(C)(C)C)cc1	13	0	-16	4	-10	-6
O=S(=O)(Oc1ccc(Cl)cc1)c1csc(C(F)(F)F)c1-c1ccccc1	-25	0	-9	-8	3	-10
CCCc1cnc(N2CCN(c3ncc(CCC)cn3)CC2)nc1	-32	-1	-7	-6	0	-8
Cc1[nH]c2ccccc2c1SCc1n[nH]c(=S)n1C	-99	0	0	34*	-7	20*
CC(C)n1cc(-c2noc(-c3cccs3)n2)c(=O)n(Cc2ccccc2)c1=O	13	-6	92*	6	-2	-6
CCOC(=O)CNc1ccc(C(F)(F)F)cc1	-1	0	5	-2	-5	61*
N#C/C(=C\Nc1ccc2c(c1)OCCO2)C(=O)c1ccc(Cl)cc1	7	-6	85*	-9	3	-2
Cc1nc(/C(N)=N/OC(=O)Nc2cccc(C(F)(F)F)c2)cs1	6	-1	-12	2	-1	-1
CC1(C)N=c2ccc([N+](=O)[O-])cc2=N1	1	0	-8	38*	-2	-6
CC(C)(C)c1ccc(C(=O)/C=c2\[nH]c(=O)/c(=C\c3cccs3)s2)cc1	15	0	-9	-14	-2	0
O=C(NCc1ccco1)c1ccsc1	4	0	0	5	3	-4
SMILES	KOR antag MB	NOTCH ag	S1P1 ag	PME-1 Maybridge	TLR4 MyD88 blk	rat GALR2 agon
COc1cc(CSc2ccccn2)cc(OC)c1OC	11	0	-3	4	-11	-7
O=C(CCCCCN1C(=O)c2cccc3cccc(c23)C1=O)Oc1ccc2c3c(c(=O)oc2c1)CCC3	16	1	21	2	-2	5
COc1ccc(/C=C2/N=C(c3ccccc3)NC2=O)cc1	17	-1	-33	-1	-2	15*
Cn1c(=O)c2c3nc4ccccc4cc3c(=O)n(C)c2n(C)c1=O	11	0	10	10	-1	-7
CC(C)(C)c1cc(C(=O)/C(C#N)=N/Nc2cccc(Cl)c2)no1	1	0	108*	9	-17	-3
CCOC(=O)C(Nc1cccc(F)c1)(NS(=O)(=O)c1ccc(C)cc1)C(F)(F)F (centres undefined)	-12	0	1	5	-12	1
O=[N+]([O-])c1cccc(Cl)c1Oc1ccc(S(=O)(=O)N2CCOCC2)cc1	1	-1	0	33*	4	-9
O=C(CSc1nnc(-c2cnccn2)s1)c1cccc(C(F)(F)F)c1	23	-1	3	-3	-4	1

High-throughput results as filed in PubChem BioAssay.
